In paper PMC11006913 one finds binding signal data, which are given here for 15 sequences.

Common to all, as to test: PBM; 200 nM protein, PBS
Common to all, as to conditions: dsDNA, one strand shown

Assay [1] addresses HOXB9 (Homo sapiens, UniProt P17482 171-250).
Assay [2] addresses HESX1 (Homo sapiens, UniProt Q9UBX0 95-180, R165K).
For assay [3], the target named is HESX1 (Homo sapiens, UniProt Q9UBX0 95-180).
In assay [4] the target is HESX1 (Homo sapiens, UniProt Q9UBX0 95-180, F115L).
In assay [5] the target is HOXB6 (Homo sapiens, UniProt P17509 132-218, K202E).
Assay [6] addresses HOXA2 (Homo sapiens, UniProt O43364 129-215, R185T).
Assay [7] concerns the target HOXA2 (Homo sapiens, UniProt O43364 129-215, R185K).
Assay [8] deals with HOXA2 (Homo sapiens, UniProt O43364 129-215, Y150S).
Assay [9] concerns the target HOXA2 (Homo sapiens, UniProt O43364 129-215).
For assay [10], the target named is HOXB6 (Homo sapiens, UniProt P17509 132-218).
For assay [11], the target named is SHOX (Homo sapiens, UniProt O15266 103-189).
The target in assay [12] is MSX2 (Homo sapiens, UniProt P35548 130-214, R199I).
The target in assay [13] is SHOX (Homo sapiens, UniProt O15266 103-189, R173C).
For assay [14], the target named is MSX2 (Homo sapiens, UniProt P35548 130-214).
The target of assay [15] is PROP1 (Homo sapiens, UniProt O75360 56-141).
Assay [16] concerns the target PROP1 (Homo sapiens, UniProt O75360 56-141, R99H).
Assay [17] has as its target PROP1 (Homo sapiens, UniProt O75360 56-141, F88S).
For assay [18], the target named is MSX2 (Homo sapiens, UniProt P35548 130-214, F161Y).
Another assay concerns the target VAX1 (Homo sapiens, UniProt Q5SQQ9 86-172, K157R).
The target of assay [19] is HOXB9 (Homo sapiens, UniProt P17482 171-250, T197M).
HOXB9 (Homo sapiens, UniProt P17482 171-250, T197M), sequence (P17482 171-250 T197M): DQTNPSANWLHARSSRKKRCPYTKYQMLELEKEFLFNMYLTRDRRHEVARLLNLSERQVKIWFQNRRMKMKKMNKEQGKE

MSX2 (Homo sapiens, UniProt P35548 130-214, R199I), sequence (P35548 130-214 R199I): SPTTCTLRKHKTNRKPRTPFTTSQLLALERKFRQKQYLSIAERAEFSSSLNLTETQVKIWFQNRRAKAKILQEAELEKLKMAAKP
HOXB9 (Homo sapiens, UniProt P17482 171-250), sequence (P17482 171-250): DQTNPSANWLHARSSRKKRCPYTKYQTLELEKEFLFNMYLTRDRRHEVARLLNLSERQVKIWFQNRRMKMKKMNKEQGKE
MSX2 (Homo sapiens, UniProt P35548 130-214), sequence (P35548 130-214): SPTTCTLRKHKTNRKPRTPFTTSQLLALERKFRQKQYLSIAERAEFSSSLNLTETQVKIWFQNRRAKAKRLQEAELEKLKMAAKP
HOXB6 (Homo sapiens, UniProt P17509 132-218), sequence (P17509 132-218): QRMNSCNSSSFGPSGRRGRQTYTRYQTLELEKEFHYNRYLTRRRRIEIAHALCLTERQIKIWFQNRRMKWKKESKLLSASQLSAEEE
VAX1, sequence (Q5SQQ9 86-172 K157R): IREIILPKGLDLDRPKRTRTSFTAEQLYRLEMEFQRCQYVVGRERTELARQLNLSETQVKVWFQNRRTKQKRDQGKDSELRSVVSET
HOXA2 (Homo sapiens, UniProt O43364 129-215), sequence (O43364 129-215): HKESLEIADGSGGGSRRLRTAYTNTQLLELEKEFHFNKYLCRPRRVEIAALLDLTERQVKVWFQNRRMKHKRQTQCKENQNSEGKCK
HESX1 (Homo sapiens, UniProt Q9UBX0 95-180, R165K), sequence (Q9UBX0 95-180 R165K): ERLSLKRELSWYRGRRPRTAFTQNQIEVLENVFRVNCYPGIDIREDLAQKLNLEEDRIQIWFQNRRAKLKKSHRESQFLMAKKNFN
MSX2 (Homo sapiens, UniProt P35548 130-214, F161Y), sequence (P35548 130-214 F161Y): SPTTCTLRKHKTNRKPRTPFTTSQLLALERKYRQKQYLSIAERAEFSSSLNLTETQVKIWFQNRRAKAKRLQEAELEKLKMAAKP
HOXB6 (Homo sapiens, UniProt P17509 132-218, K202E), sequence (P17509 132-218 K202E): as the sequence (P17509 132-218) above, with K71E counted along it
HOXA2 (Homo sapiens, UniProt O43364 129-215, R185K), sequence (O43364 129-215 R185K): as the sequence (O43364 129-215) above, with R57K counted along it
HOXA2 (Homo sapiens, UniProt O43364 129-215, Y150S), sequence (O43364 129-215 Y150S): as the sequence (O43364 129-215) above, with Y22S counted along it
HOXA2 (Homo sapiens, UniProt O43364 129-215, R185T), sequence (O43364 129-215 R185T): as the sequence (O43364 129-215) above, with R57T counted along it
HESX1 (Homo sapiens, UniProt Q9UBX0 95-180, F115L), sequence (Q9UBX0 95-180 F115L): as the sequence (Q9UBX0 95-180 R165K) above, with F21L, K71R counted along it
HESX1 (Homo sapiens, UniProt Q9UBX0 95-180), sequence (Q9UBX0 95-180): as the sequence (Q9UBX0 95-180 R165K) above, with K71R counted along it
SHOX (Homo sapiens, UniProt O15266 103-189), sequence (O15266 103-189): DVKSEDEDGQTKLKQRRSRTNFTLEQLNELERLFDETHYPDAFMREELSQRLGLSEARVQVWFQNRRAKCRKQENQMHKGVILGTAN
PROP1 (Homo sapiens, UniProt O75360 56-141), sequence (O75360 56-141): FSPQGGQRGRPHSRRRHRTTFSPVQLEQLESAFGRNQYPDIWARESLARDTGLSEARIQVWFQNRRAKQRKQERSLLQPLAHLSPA
SHOX (Homo sapiens, UniProt O15266 103-189, R173C), sequence (O15266 103-189 R173C): as the sequence (O15266 103-189) above, with R71C counted along it
PROP1 (Homo sapiens, UniProt O75360 56-141, R99H), sequence (O75360 56-141 R99H): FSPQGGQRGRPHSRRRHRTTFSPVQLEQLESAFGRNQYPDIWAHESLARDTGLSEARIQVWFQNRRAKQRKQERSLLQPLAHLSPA
PROP1 (Homo sapiens, UniProt O75360 56-141, F88S), sequence (O75360 56-141 F88S): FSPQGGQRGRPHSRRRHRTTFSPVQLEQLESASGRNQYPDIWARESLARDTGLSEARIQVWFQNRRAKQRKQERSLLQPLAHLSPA

As to CACTTATA, in the assay with HOXB9 [1], the binding signal is 10.4 upbm affinity estimate (log intensity, higher = more binding, comparable within an allelic series).

For CACTTAGA, the binding signal in the assay with HESX1 [2] is 7.73 upbm affinity estimate (log intensity, higher = more binding, comparable within an allelic series); in the assay with HESX1 [3] it was 7.94 upbm affinity estimate (log intensity, higher = more binding, comparable within an allelic series); with HESX1 [4], 6.78 upbm affinity estimate (log intensity, higher = more binding, comparable within an allelic series).

CTTCCGTC: the binding signal is 6.54 upbm affinity estimate (log intensity, higher = more binding, comparable within an allelic series) in the assay with HESX1 [2]; 6.45 upbm affinity estimate (log intensity, higher = more binding, comparable within an allelic series) in the assay with HESX1 [3]; 6.61 upbm affinity estimate (log intensity, higher = more binding, comparable within an allelic series) with HESX1 [4].

In the case of GCACTTAA, the binding signal with HOXB6 [5] was 9.75 upbm affinity estimate (log intensity, higher = more binding, comparable within an allelic series); in the assay with HOXA2 [6], 10.2 upbm affinity estimate (log intensity, higher = more binding, comparable within an allelic series); in the assay with HOXA2 [7], 12.3 upbm affinity estimate (log intensity, higher = more binding, comparable within an allelic series); in the assay with HOXA2 [8], 10.8 upbm affinity estimate (log intensity, higher = more binding, comparable within an allelic series); with HOXA2 [9] it was 10.4 upbm affinity estimate (log intensity, higher = more binding, comparable within an allelic series); with HOXB6 [10], 10.9 upbm affinity estimate (log intensity, higher = more binding, comparable within an allelic series).

Consider CTAATTGC, for which the binding signal is 12.3 upbm affinity estimate (log intensity, higher = more binding, comparable within an allelic series) in the assay with HESX1 [2]; 11.8 upbm affinity estimate (log intensity, higher = more binding, comparable within an allelic series) in the assay with SHOX [11]; 9.81 upbm affinity estimate (log intensity, higher = more binding, comparable within an allelic series) with HOXB6 [5]; 12.5 upbm affinity estimate (log intensity, higher = more binding, comparable within an allelic series) with HESX1 [3]; 13.1 upbm affinity estimate (log intensity, higher = more binding, comparable within an allelic series) with HOXA2 [6]; 13 upbm affinity estimate (log intensity, higher = more binding, comparable within an allelic series) in the assay with MSX2 [12]. Moreover, the binding signal is 9.34 upbm affinity estimate (log intensity, higher = more binding, comparable within an allelic series) with SHOX [13]; 13.5 upbm affinity estimate (log intensity, higher = more binding, comparable within an allelic series) in the assay with HOXA2 [7]; 14 upbm affinity estimate (log intensity, higher = more binding, comparable within an allelic series) in the assay with MSX2 [14]; 11.2 upbm affinity estimate (log intensity, higher = more binding, comparable within an allelic series) with PROP1 [15]; 11.5 upbm affinity estimate (log intensity, higher = more binding, comparable within an allelic series) with PROP1 [16]; 7.41 upbm affinity estimate (log intensity, higher = more binding, comparable within an allelic series) with PROP1 [17]. Besides, the binding signal with MSX2 [18] was 13.6 upbm affinity estimate (log intensity, higher = more binding, comparable within an allelic series); with HESX1 [4] it was 7.52 upbm affinity estimate (log intensity, higher = more binding, comparable within an allelic series); with HOXA2 [8], 10.7 upbm affinity estimate (log intensity, higher = more binding, comparable within an allelic series); in the assay with HOXA2 [9], 12.6 upbm affinity estimate (log intensity, higher = more binding, comparable within an allelic series); with VAX1 it was 12.8 upbm affinity estimate (log intensity, higher = more binding, comparable within an allelic series); with HOXB6 [10] it was 11.8 upbm affinity estimate (log intensity, higher = more binding, comparable within an allelic series).

Turning to CACTTTAA, in the assay with SHOX [11], the binding signal was 8.82 upbm affinity estimate (log intensity, higher = more binding, comparable within an allelic series).

As for CCAGCGCG, the binding signal with HESX1 [2] is 6.43 upbm affinity estimate (log intensity, higher = more binding, comparable within an allelic series); with HESX1 [3], 6.41 upbm affinity estimate (log intensity, higher = more binding, comparable within an allelic series); with HESX1 [4], 6.43 upbm affinity estimate (log intensity, higher = more binding, comparable within an allelic series).

With CGTGCACG, the binding signal was 8.83 upbm affinity estimate (log intensity, higher = more binding, comparable within an allelic series) with HOXB9 [19] and 8.75 upbm affinity estimate (log intensity, higher = more binding, comparable within an allelic series) with HOXB9 [1].

As for CTGGCCAG, the binding signal in the assay with MSX2 [12] was 9.71 upbm affinity estimate (log intensity, higher = more binding, comparable within an allelic series); with MSX2 [14], 9.79 upbm affinity estimate (log intensity, higher = more binding, comparable within an allelic series); with MSX2 [18] it was 9.83 upbm affinity estimate (log intensity, higher = more binding, comparable within an allelic series).

Turning to CATGCGCC, the binding signal with HOXB9 [19] is 8.7 upbm affinity estimate (log intensity, higher = more binding, comparable within an allelic series); with HOXB9 [1], 8.56 upbm affinity estimate (log intensity, higher = more binding, comparable within an allelic series).

Regarding GCGACGCC, the binding signal with HOXA2 [6] was 7.22 upbm affinity estimate (log intensity, higher = more binding, comparable within an allelic series); with HOXA2 [7], 10.4 upbm affinity estimate (log intensity, higher = more binding, comparable within an allelic series); with HOXA2 [8] it was 10.6 upbm affinity estimate (log intensity, higher = more binding, comparable within an allelic series); in the assay with HOXA2 [9], 7.31 upbm affinity estimate (log intensity, higher = more binding, comparable within an allelic series); with VAX1, 7.22 upbm affinity estimate (log intensity, higher = more binding, comparable within an allelic series).

Take ATAATGGG: the binding signal was 9.9 upbm affinity estimate (log intensity, higher = more binding, comparable within an allelic series) with HOXB6 [5] and 11.8 upbm affinity estimate (log intensity, higher = more binding, comparable within an allelic series) with HOXB6 [10].

For CCGGTGGC, the binding signal with MSX2 [12] is 9.47 upbm affinity estimate (log intensity, higher = more binding, comparable within an allelic series); with MSX2 [14] it was 9.56 upbm affinity estimate (log intensity, higher = more binding, comparable within an allelic series); in the assay with MSX2 [18], 9.58 upbm affinity estimate (log intensity, higher = more binding, comparable within an allelic series); with VAX1 it was 7.27 upbm affinity estimate (log intensity, higher = more binding, comparable within an allelic series).

With CACGGGCC, the binding signal was 6.97 upbm affinity estimate (log intensity, higher = more binding, comparable within an allelic series) in the assay with HOXA2 [6]; 9.44 upbm affinity estimate (log intensity, higher = more binding, comparable within an allelic series) with MSX2 [12]; 10.1 upbm affinity estimate (log intensity, higher = more binding, comparable within an allelic series) in the assay with HOXA2 [7]; 9.39 upbm affinity estimate (log intensity, higher = more binding, comparable within an allelic series) with MSX2 [14]; 9.46 upbm affinity estimate (log intensity, higher = more binding, comparable within an allelic series) in the assay with MSX2 [18]; 10.3 upbm affinity estimate (log intensity, higher = more binding, comparable within an allelic series) with HOXA2 [8]. Moreover, the binding signal with HOXA2 [9] is 6.84 upbm affinity estimate (log intensity, higher = more binding, comparable within an allelic series).

In the case of CCAGCCAG, the binding signal with HOXB9 [19] is 8.47 upbm affinity estimate (log intensity, higher = more binding, comparable within an allelic series); in the assay with HOXB9 [1], 8.34 upbm affinity estimate (log intensity, higher = more binding, comparable within an allelic series).
